Screens: PubChem BioAssay, National Center for Advancing Translational Sciences (NCATS)
An excerpt weighted towards active compounds, which were near 21% of everything screened.
Pf growth 48h: inhibits P. falciparum growth in the first generation, 48 h; P. falciparum luciferase growth in erythrocytes, 48 h; Potency, µM (doses to about 28.7 µM), without a hit: top-dose activity change, negative = inhibition, hits mostly inhibitors; 310,000 compounds, 5.9% hits; also: potency is read from the fitted curve at half-maximal effect; % is scaled to controls: 0 for no effect and ±100 for the full control effect
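Luciferase-expressing parasites in RBCs, 2% Hct / 0.1% parasitemia final; RPMI 1640 + 0.5% Albumax; 37 C, 5% CO2, one generation; luminescence read-out, lower signal = inhibition.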
Sm TGR block: S. mansoni TGR enzyme inhibition; Q962Y6; purified TGR, DTNB reduction, TNB absorbance 405 nm; Potency, µM (top dose mostly 114 µM), without a hit: top-dose activity change, negative = inhibition, most hits filed as inhibitors; 360,000 compounds, 3% hits; also: potency is read from the fitted curve at half-maximal effect; % is scaled to controls: 0 for no effect and ±100 for the full control effect; nearly all actives have a fitted effect of over 60% in size
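First, TGR (20 nM dispensed) and NADPH were mixed with compound. Second, a 15 min room-temperature incubation followed. Third, further NADPH and then DTNB were added to start the reaction. Finally, TNB absorbance was monitored kinetically.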
Pf growth 96h: inhibits malaria parasite growth, 96 h; AID 504834; P. falciparum luciferase reporter growth, 96 h; 320,000 compounds, 6.9% hits; Potency, µM (titrated, usually from 28.7 µM), without a hit: at the highest dose activity change, negative = inhibition, hits mostly inhibitors; also: potency is read from the fitted curve at half-maximal effect; % is scaled to controls: 0 for no effect and ±100 for the full control effect
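Delayed-death screen, second-generation endpoint: infected erythrocytes, 2% hematocrit, 0.05% parasitemia final; 96 hours at 37 C, 5% CO2; luciferase detection reagent; luminescence decrease equals reduced growth.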
Cycloheximide cs: counter-screen hit for Shiga toxin inhibitors, cycloheximide; 300,000 compounds, 12% hits; max response, %; AID 2314; cell reporter, cycloheximide protein synthesis inhibition counterscreen; in the data active = max response mostly above about 13%, no sharp cut-off; inactive = mostly below about 14%; also: read at 38.3 µM for the half of the compounds with a filed dose; 0% is about no effect
NS1 inh: inhibitors of influenza NS1 protein function | Potency, µM (highest dose often 46.1 µM), for the others: at the highest dose activity, positive = more growth | 270,000 compounds, 0.4% hits | AID 2326; calls by dose curve; also: potency is read from the fitted curve at half-maximal effect; actives are rising curves; nearly all actives have a fitted effect of over 50% in size
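Growth recovery, yeast-based: influenza A NS1 expressed in S. cerevisiae causes slow growth, and suppressors are detected by OD600. The parent strain without NS1 is used as positive control.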
Shiga toxin inh: inhibitors of Shiga toxin in Vero cells; Vero cells, Shiga toxin protein synthesis inhibition reporter; inhibition, % at 38.7 µM; 290,000 compounds, 9.2% hits; in the data active = inhibition mostly above about 28%, no sharp cut-off; inactive = mostly below about 43%; also: 0% is about no effect
Starred values were filed as active, the others as inactive; i = inactive; ? = inconclusive; nt = no result given; [ ] = another dose, or the depositor's remark. Unless noted, calls follow the shape of the dose curve; as a rule, active = well fitted curve in the direction sought with a large enough effect; inconclusive = small, poorly fitted or top-dose-only effect, or another doubt; inactive = no such curve, though single readings can be large; an effect the other way counts as inactive or inconclusive.

SMILES	Pf growth 48h	Sm TGR block	Pf growth 96h	Cycloheximide cs	NS1 inh	Shiga toxin inh
CN(C)c1ccc(/C=C2\C(=O)Nc3ccccc32)c2ccccc12	nt	nt	nt	-3	nt	-2
COc1ccc(OC)c(CNc2nc3ccccc3n2CCN2CCCCC2)c1	?	0%	nt	-4	-8%	-7
CS(=O)(=O)CCC(C(=O)Nc1ccc2c(c1)OCO2)N1Cc2ccccc2C1=O (stereo not given)	36%	-34%	-20%	20*	1%	23
NNc1nc(N)c2c(n1)-c1ccccc1CC21CCCC1	10µM*	-7%	1.7µM*	-3	7%	-8
COc1ccc(OCC(=O)Nc2cc(-c3nn(C)c(=O)c4ccccc34)ccc2N2CCOCC2)cc1	?	4%	5.9µM*	0	1%	-3
CCOc1ccccc1-n1nnnc1SCC(=O)NC(=O)Nc1ccc2c(c1)OCCO2	8%	-4%	nt	13*	-1%	20
CSc1ccc(CN2CCN(Cc3ccccc3)C(CCO)C2)cc1 (stereo not given)	-8%	-13%	12µM*	-3	0%	14
Cc1nccn1CC(=O)c1ccc(O)c(O)c1	25%	-23%	?	nt	nt	nt
COc1ccc(CC(=O)NNC(=O)c2ccco2)cc1OC	20%	5%	-2%	-5	9%	4
CCC(C)(C)c1nnc(NC(=O)C2CC(=O)N(CCc3ccc(F)cc3)C2)s1 (stereo not given)	2%	5%	?	-5	-1%	24
CCCCOc1ccc(C(=O)NCC(=O)NC2CC2)cc1	5%	-5%	30%	nt	nt	nt
CC(C)[C@@H](CO)NC(=O)c1ccc2c3n(nc2c1)-c1ccc(Cl)cc1CO3	129%	6%	144%	34*	-1%	46*
C[C@@H]1C[C@@H]2OC(=O)[C@]3(C)[C@H]2[C@@H](OC3(C)O)[C@]2(C)C(=O)C=C[C@H]12 (stereo not given in full)	13µM*	?	?	31*	2%	26*
O=C(CCn1c(=O)oc2ccccc21)Nc1ccc(C(=O)O)cc1	14%	6%	21%	-3	2%	-18
O=c1[nH]c(-c2ccccc2F)nc2c1sc(=S)n2Cc1ccccc1	4%	1%	1%	-4	3%	-12
O=[N+]([O-])c1cc(F)c2cccnc2c1O	0%	3.2µM*	?	2	-86%	19
O=C(Nc1ccn(-c2ccccc2)n1)c1ccccc1Br	111%	8%	186%	38*	-9%	50*
COC(=O)c1c(NC(=O)Cc2coc3cc(C)ccc23)sc2c1CCC2	nt	-2%	nt	nt	nt	nt
O=C(N/N=C/c1ccccc1O)C1(O)c2ccccc2-c2ccccc21	?	3%	67%	4	0%	-6
CSCCC(NS(=O)(=O)c1ccc2c(c1)oc(=O)n2C)C(=O)NC1CCC(C)CC1 (stereo not given)	13%	5%	-27%	7	?	10
c1ccc2nc3c(nc2c1)sc1nc2ccccc2n13	19%	10%	11%	-5	-1%	7
Cc1ccccc1OCC(=O)N/N=C/c1ccc(N2CCOCC2)o1	-1%	7.9µM*	-19%	3	11%	16
NNC(=O)c1cc(O)c(O)c(O)c1	?	0%	29%	-3	8%	13
CCCNc1cc(C)oc(=O)c1C(=O)CC	15%	7%	12%	4	nt	-1
CCC(=O)Nc1sc2c(c1C(N)=O)CCN(Cc1ccccc1)C2	40%	-4%	59%	13*	-3%	24*
SMILES	Pf growth 48h	Sm TGR block	Pf growth 96h	Cycloheximide cs	NS1 inh	Shiga toxin inh
CC(C)(C)c1ccc(CSc2nnc(-c3ccccn3)n2Cc2ccco2)cc1	7.4µM*	-28%	nt	2	-16%	-23
Cc1cccc(OCC(=O)NNc2c3ccccc3nc3ccccc23)c1	?	5%	3.7µM*	1	-21%	15
COc1ccc(-c2nc3c4c(ncn3n2)-c2ccccc2CC42CCCC2)cc1	-4%	0%	9%	-2	-3%	-3
O=C(COC(=O)c1cccnc1Cl)NCc1cccs1	i	0%	13%	37*	nt	33
COc1ccc(C2CC(c3ccccc3O)=NN2C(=O)c2ccccc2)cc1OC (stereo not given)	6.6µM*	-1%	4.1µM*	-2	5%	-7
CCOc1ccc(C2=Nn3c(nnc3-c3ccccc3OC)SC2)cc1	13µM*	6%	?	-5	3%	-15
Clc1ccc(OCc2nnc(SCc3nnc(-c4ccccc4)o3)o2)c(Cl)c1	26%	7%	nt	39*	-1%	56*
C=C1C(=O)O[C@@H]2C[C@@H](C)[C@@H]3C=CC(=O)[C@@]3(C)[C@@H](O)[C@H]12	0.83µM*	25µM*	1µM*	-10	?	-17
CCc1ccc(C(=O)COC(=O)c2cncc(Br)c2)cc1	17µM*	2%	52%	40*	nt	33
Cc1ccccc1Cn1ccc(NC(=O)c2cc3nc(-c4ccco4)cc(C(F)(F)F)n3n2)n1	-64%	4%	36%	-2	-18%	29
Cc1nnc(SCC2=C(C(=O)O)N3C(=O)C(NC(=O)Cn4ncc(Cl)c4C)C3SC2)s1 (stereo not given)	?	3.2µM*	?	-3	nt	-10
O=C1c2ccccc2C(=O)c2[nH]c(=O)[nH]c21	nt	-32%	1.7µM*	-2	8%	4
O=C(CCNC(=O)C1CCN(S(=O)(=O)c2ccc(F)cc2)CC1)NCc1ccc(Cl)cc1	12%	6%	30%	9	3%	7
Cc1cc(C(=O)Nc2cc(Br)ccc2O)on1	5.2µM*	4%	6%	4	-38%	6
CCc1nn(CC(=O)NC(C)CC)c(=O)c2cc3occc3n12 (stereo not given)	nt	5%	nt	nt	nt	nt
O=C(O)CCCC(=O)Nc1ccccc1SCCS(=O)(=O)c1ccc(Cl)cc1	16%	40µM*	30%	-3	-7%	1
O=C(c1noc2c1CCc1ccccc1-2)N1CCCc2ccccc21	3.3µM*	14%	nt	21*	-109%	19
Cc1ccc(C(=O)NCCc2csc(-c3cccnc3)n2)cc1	?	0%	?	20*	-4%	67*
O=C(Cn1ccsc1=NC(=O)c1ccco1)c1ccccc1	46%	?	40%	24*	-2%	32
CC1=C(C(=O)O)N2C(=O)C(NC(=O)c3nn(C)c(C)c3Cl)C2SC1 (stereo not given)	37%	0%	24%	-2	nt	10
Cn1c(=O)c(C(=O)c2ccccc2)nc2ccccc21	nt	8%[11.4 µM]	1%	-5	3%	-18
CCOC(=O)CN1NC2(CCCCCCC2)NC1=S	-25%	-28%	23%	2	4%	13
CCCCN(C(=O)c1ccc(N2CCCC2=O)cc1)c1c(N)n(Cc2ccccc2)c(=O)[nH]c1=O	0%	-2%	?	nt	nt	nt
COc1cc(C2SCC(=O)N2Cc2ccccc2)ccc1O (stereo not given)	2%	-10%	9.3µM*	8	1%	-5
Cc1ccc(S(=O)(=O)NCCC(=O)NCC(c2cccs2)N(C)C)cc1 (stereo not given)	-26%	-7%	-15%	nt	nt	nt
